# Reference: PubChem BioAssay (Tox21)
# Records with an inconclusive call do not appear. Unmarked numbers belong to inactive results. Calls of active or inactive are those of the source. The call rests on the fitted dose curve; in most records, active means well fitted cell-killing curve with a large enough effect in the repeat runs; inconclusive means weak or mixed curves, or effect the other way; inactive means no such curve, though single readings can be large or run the other way.
# Experiment: qHTS assay to identify small molecule agonists of the farnesoid-X-receptor (FXR) signaling pathway - cell viability counter screen (AID 743218); further: nearly all actives have a fitted effect of over 45% in size
# Settings: FXR-bla HEK293T viability, CellTiter-Glo luminescence, 16 h; series mostly up to 62.6 µM; viability change, negative = cytotoxic: at the top concentration
# Text: U.S. Tox21 Program National Center for Advancing Translational Sciences [NCATS] NIH Chemical Genomics Center [NCGC] U.S. Environmental Protection Agency [EPA] National Institutes of Environmental Health Sciences [NIEHS] National Toxicology Program [NTP] U.S. Food and Drug Administration [FDA] Tox21 Assay Overview: The farnesoid-X-receptor (FXR), a nuclear hormone receptor, is highly expressed in liver, intestine, kidney and adrenal cortex. Natural ligands of FXR are the bile acids (Cholic acid, Chenodeoxy cholic acid etc). FXR is an important regulator of diverse metabolic pathways, including the bile acid homeostasis, lipid and glucose metabolisms. FXR regulates the expression of target genes by binding either as a monomer or as a heterodimer with the retinoid X receptor (RXR). Numerous studies have reported that FXR exerts protective function during cholestasis, diabetes, liver regeneration, and cancer. To identify compounds that activate FXR signaling, GeneBLAzer FXR-UAS-bla HEK 293T cell line (Invitrogen, Carlsbad, CA) containing a beta-lactamase reporter gene under the control of a UAS response element was used to screen the Tox21 10K compound library. The cytotoxicity of the Tox21 compound library against the FXR-bla cell line was tested in parallel by measuring the cell viability using CellTiter-Glo assay in the same wells.
# Tox21 Assay Protocol Summary: FXR-bla cells were dispensed at 5000 cells/5uL/well in 1536-well black wall/clear bottom plates using a Multidrop Combi (Thermo Fisher Scientific, Waltham, MA) dispenser. After the assay plates were incubated at 37 C and 5% CO2 for 5 h, 23 nL of compounds dissolved in DMSO, positive controls or DMSO only was transferred to the assay plate by a Pintool station (Kalypsys, San Diego, CA). The assay plates were incubated at 37C for 16 h. After 1 uL of LiveBLAzerTM B/G FRET substrate was added using a Bioraptr Flying Reagent Dispenser (FRD) workstation (Beckman Coulter, Indianapolis, IN), the plates were incubated at room temperature for 2 h, and fluorescence intensity was measured by an Envision plate reader (PerkinElmer, Shelton, CT). For cell viability readout that measures cytotoxicity, 4uL/well of CellTiter-Glo reagent was added into the assay plates using a Bioraptr FRD. After 30 min incubation at room temperature, the luminescence intensity in the plates was measured using a ViewLux plate reader (PerkinElmer).
# On the % scale 0 is the no-effect control and ±100 the full control effect.
Structure (SMILES),"viability change, negative = cytotoxic",Potency
C1CN(CCOCCN2CCOCC2)CCO1,-9.24%,
OCCOc1ccc(OCCO)cc1,-1.51% [at 81.1 µM],
CCOC(=O)[C@H](CCc1ccccc1)N[C@@H](C)C(=O)N1[C@H](C(=O)O)C[C@@H]2CCC[C@@H]21,0.041%,
O=C1CCCCCCCCCCCN1,,inactive
CCCCCCCCS(=O)(=O)Cl,-1.36% [at 81.1 µM],
O=C(O)Cc1ccc(CCNS(=O)(=O)c2ccc(Cl)cc2)cc1,10.9%,
Cc1cc2c(cc1S(N)(=O)=O)S(=O)(=O)CCC2,-11.3%,
COC(=O)C1=C(C)NC(C)=C(C(=O)OC)C1c1ccccc1[N+](=O)[O-],20%,
Nc1c[n+](N2CCOCC2)no1,13.2%,
OC(CCN1CCCCC1)(c1ccccc1)C1CC2C=CC1C2 (stereo not given),1.96%,
Oc1ccc(C2CNCCc3c2cc(O)c(O)c3Cl)cc1 (stereo not given),8.92%,
CCN(Cc1ccncc1)C(=O)C(CO)c1ccccc1 (stereo not given),-12.9%,
CCOC(=O)C(=O)OCC,-0.675%,
CCN(CC)CCNC(=O)c1cc(S(C)(=O)=O)ccc1OC,4.24%,
C=C(C)C(=O)OCCCCCCCC(C)C,6.79% [at 81.1 µM],
N[C@H](C(=O)O)c1ccc(O)cc1,16.9% [at 29.1 µM],
O=Cc1cccc([N+](=O)[O-])c1,6.34%,
O=C(O)CNC(=O)c1ccc([N+](=O)[O-])cc1,0.803%,
ClC(Cl)(Br)Br,-0.0486%,
C[C@H]1C[C@@H](O)CC(C)(C)C1,-2.39%,

Structure (SMILES),"viability change, negative = cytotoxic",Potency
CC(C)CNCC(C)C,21.9%,
O=C(CCCN1CCN(c2ccccn2)CC1)c1ccc(F)cc1,-8.09%,
CC(C)(c1ccc(O)cc1)c1ccc(O)cc1,25.1%,
COc1ccc2c(c1)c(CC(=O)OCC(=O)O)c(C)n2C(=O)c1ccc(Cl)cc1,2.73%,
CCN(CC)CCOCCOC(=O)C1(c2ccccc2)CCCC1,-1.24%,
C1OCOCO1,8.74% [at 81.1 µM],
NS(=O)(=O)c1ccc(C(=O)O)cc1,4.18%,
CCCCNC(=O)NCCCC,25.3%,
N=C(N)c1ccc(OCCCOc2ccc(C(=N)N)cc2)cc1,0.086%,
CCn1nc(C(=O)O)c(=O)c2cc3c(cc21)OCO3,8.97%,
C=C1CC[C@H]2C[C@@H]1C2(C)C,19.5%,
O=C(O)c1ccccc1OP(=O)(O)O,0.0451%,
N[C@@H](C(=O)N[C@@H]1C(=O)N2C(C(=O)O)=C(Cl)CS[C@H]12)c1ccccc1,3.28% [at 13.2 µM],
C/C=C(\C)C#N,8.01%,
NCCCNCCSP(=O)(O)O,7.81% [at 13.2 µM],
CCOC(=O)CC(C)=O,-7.37% [at 81.1 µM],
CN1CCCC1,3.69%,
CC(=O)OCC(CCn1cnc2cnc(N)nc21)COC(C)=O,2.82%,
CC(C)(CC(=O)O)C(=O)O,16.8%,
CC(=O)OCC(=O)[C@@]1(O)CCC2C3CCC4=CC(=O)CC[C@]4(C)C3[C@@H](O)C[C@@]21C (stereo not given in full),15%,
